# Measurements from PubChem BioAssay (NCI).
# Compounds without any hit were thinned out: in the full panel of roughly 83,000, 20% have a hit.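 Negative percent growth values reflect cell death: -40 means 40% of the cells present at the start died, and -100 means all died.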 Unmarked numbers belong to inactive results. Calls of active or inactive are those of the source. How the source made its calls: active means growth percent below 10; inactive means the rest.
# Tests used:
# Test in all cases: NCI-60 one-dose screen, 48 h (100 = growth as untreated, 0 = no growth, -100 = all killed)
# Details in all cases: 10 µM
# [1] = tested on: HT29 colon
# [2] = tested on: SNB-75 CNS
# [3] = tested on: SNB-19 CNS
# [4] = tested on: U251 CNS
# [5] = tested on: PC-3 prostate
# [6] = tested on: SK-MEL-5 melanoma
# [7] = tested on: UACC-62 melanoma
# [8] = tested on: LOX IMVI melanoma
# [9] = tested on: SK-MEL-28 melanoma
# [10] = tested on: SK-MEL-2 melanoma
# [11] = tested on: EKVX NSCLC
# [12] = tested on: SN12C renal
# [13] = tested on: TK-10 renal
# [14] = tested on: ACHN renal
# [15] = tested on: CAKI-1 renal
# [16] = tested on: CCRF-CEM leukemia
# [17] = tested on: MOLT-4 leukemia
# [18] = tested on: SR leukemia
# [19] = tested on: UO-31 renal
# [20] = tested on: A498 renal
Compound,growth [1],growth [2],growth [3],growth [4],growth [5],growth [6],growth [7],growth [8],growth [9],growth [10],growth [11],growth [12],growth [13],growth [14],growth [15],growth [16],growth [17],growth [18],growth [19],growth [20]
COc1ccc2c(c1)[n+]([O-])c(C#N)c(NC(=O)c1ccco1)[n+]2[O-],101%,110%,95.6%,98.5%,179%,79.3%,98.2%,95.1%,120%,101%,119%,110%,112%,95.1%,96.5%,220%,93.3%,87.4%,,
CCCCC/C=C/C(=O)CCc1ccc(O)c(OC)c1,93.1%,63%,87.1%,79.6%,55.8%,97.7%,83.1%,23.7%,95.8%,121%,91.2%,81.3%,110%,103%,,27.6%,96.7%,53.4%,37%,
Clc1cc2c(c(CSc3nc4ccccc4n4cccc34)c1)OCOC2,88.3%,62%,107%,85.9%,60.5%,83.7%,112%,87.5%,92.8%,79.7%,70.6%,81.5%,79.4%,87.9%,,93.7%,94.8%,29.2%,74%,
NC(=O)c1ccc(-c2cccc3c(=O)nc(N4CCOCC4)oc23)cc1,101%,74.5%,99.1%,97.7%,89.9%,97.8%,92.3%,91.1%,103%,102%,97.3%,104%,,100%,,98.6%,103%,92%,89.2%,98.2%
CN(C)c1ccc(N=C2C=CC(=O)c3ccccc32)cc1,61.4%,84.7%,70.7%,87.5%,65.2%,-56.1% (active),22.5%,40.9%,73.6%,64.9%,,55.4%,111%,79.5%,80.9%,70.5%,77.6%,,48.8%,91.3%
CN(C)c1ccc(-c2cc(-c3cccc(NS(C)(=O)=O)c3)nc(N)c2C#N)cc1,8.8% (active),-2.46% (active),43.3%,20.3%,10.4%,4.17% (active),47.4%,23.7%,69%,57.2%,17.3%,37.9%,42.1%,26.1%,,15.9%,24.3%,9.27% (active),11.2%,
Cc1ccc(Nc2cc(C)nc(NCCCNc3ccnc4cc(Cl)ccc34)n2)cc1,-87.2% (active),-98.5% (active),-24.9% (active),-99.2% (active),-38.4% (active),-100% (active),-92.9% (active),-82.7% (active),-100% (active),-97% (active),,-81% (active),-94.7% (active),-98.2% (active),-87.2% (active),-27.8% (active),-47.6% (active),,-95% (active),-59.4% (active)
Clc1ccc2c(NCCCNc3nccc(Nc4ccc(Br)cc4)n3)ccnc2c1,-80.3% (active),-93.9% (active),-8.34% (active),-98.3% (active),-33.4% (active),-100% (active),-87.9% (active),-85.8% (active),-97.2% (active),-96.7% (active),,-65.1% (active),-90.4% (active),-90.6% (active),-80.4% (active),-24.5% (active),-44.6% (active),,-72.3% (active),19.6%
CC[C@H](C)C(=O)O[C@H]1CCC=C2C=C[C@H](C)C(CCC3C[C@@H](O)CC(=O)O3)[C@H]21 (stereo partly drawn),92.3%,32.2%,56.2%,16.8%,31.1%,60%,29.6%,11.6%,78.4%,19.5%,65.6%,32.4%,97.2%,,-1.64% (active),82.3%,91.9%,15.5%,70.1%,-33.8% (active)
